Source: PubChem BioAssay (Broad Institute)
AF4-AF9 inh = blocks AF4 peptide binding to human AF9; AlphaScreen, biotin-AF4 peptide binding to FLAG-AF9; actives 0.47% (n = 350,000); inhibition, % at 10 µM; P42568;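 active = every replicate reaching a set inhibition limit, whatever the replicate mean, cut at about 25% in these data; inconclusive = mean inhibition reaches that limit but some replicates miss it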
Target sequence (P42568 whole entry, looked up): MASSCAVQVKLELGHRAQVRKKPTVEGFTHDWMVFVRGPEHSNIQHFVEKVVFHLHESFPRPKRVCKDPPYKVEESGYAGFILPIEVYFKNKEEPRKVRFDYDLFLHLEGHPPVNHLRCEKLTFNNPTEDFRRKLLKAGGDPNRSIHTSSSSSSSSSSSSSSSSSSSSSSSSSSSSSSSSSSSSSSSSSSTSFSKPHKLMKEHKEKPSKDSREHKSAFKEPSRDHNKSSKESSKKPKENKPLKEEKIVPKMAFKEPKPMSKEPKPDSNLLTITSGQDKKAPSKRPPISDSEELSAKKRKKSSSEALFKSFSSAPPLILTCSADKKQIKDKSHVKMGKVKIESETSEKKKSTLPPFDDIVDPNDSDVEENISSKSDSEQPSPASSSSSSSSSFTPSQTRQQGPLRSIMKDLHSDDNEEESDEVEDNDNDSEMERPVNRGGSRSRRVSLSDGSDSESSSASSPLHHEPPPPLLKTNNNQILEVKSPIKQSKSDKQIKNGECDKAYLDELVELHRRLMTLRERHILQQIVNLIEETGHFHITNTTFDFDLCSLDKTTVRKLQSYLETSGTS
Wnt act = activators of Wnt/beta-catenin signaling. Wnt/beta-catenin reporter cell assay, activator, plate reader. activation, % at 9.35 µM. actives 1.2% (n = 300,000). AID 743398; in the data active = activation above about 30%, passing the limit was not always enough; inconclusive = no clear call, values can overlap the other calls
MITF act = activators of MITF-driven TRPM1 promoter activity in SK-MEL-5 cells. SK-MEL-5 TRPM1-promoter luciferase, 24 h; % of positive control, neutral wells = 0. activation, % at 12.5 µM. actives 0.75% (n = 300,000). AID 588334;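 active = mean activation of at least 80% with every replicate also reaching 80%; inconclusive = mean reaches 80% but some replicate falls short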
rRNA inh HTS = selective bacterial rRNA inhibition in E. coli. AID 720706. GFP signal change (wild-type ribosome), % (concentration not given with the values). actives 1.6% (n = 350,000). E. coli WT GFP vs humanized-ribosome RFP mutants, fluorescence, 24 h; active compounds read low; DMSO median 0, no signal -100;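 active = significant combined selectivity score with lowered wild-type GFP, culture density cut under 30%, mutant RFP and density less affected; inactive = any of these conditions unmet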
esBAF inh = SWI/SNF esBAF complex inhibition. mouse ES cells, Bmi1-luciferase knock-in reporter, 24 h; 100% = twice the neutral-well signal. actives 2% (n = 350,000). AID 602393. reporter increase, % at 12.5 µM; in the data active = activation above about 40%; inconclusive = no clear call, values can overlap the other calls;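 note: a rise in the Bmi1 reporter signal indicates esBAF inhibition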
A number is an active result; - = inactive; ? = inconclusive; . = no result shown. Most compounds without a hit are left out; they make up all but 3.7% or so of the library.

SMILES	AF4-AF9 inh	Wnt act	MITF act	rRNA inh HTS	esBAF inh
Cc1nc(Sc2ccccc2)c(C#N)c(C)c1[N+](=O)[O-]	-	-	.	-35	.
O=C(COC(=O)Cn1nc(-c2ccccc2)oc1=O)Nc1ccc(F)cc1	-	-	-	-	-
Oc1ccc(/C=N/Nc2ccnc3cc(Cl)ccc23)c(O)c1	-	-	-	-33	-
NC(=O)[C@H]1CC2(CC(c3cccc(NC(=O)c4ccccc4)c3)=NO2)CN1C(=O)[C@H]1CCC(=O)N1 (stereo not given in full)	-	53	-	-	-
Cc1ccc(OCCn2nnc3ccccc32)cc1C	-	-	.	-	-
O=C(O)COc1ccc(/C=C/c2ccc3cccc([N+](=O)[O-])c3n2)cc1	-	-	-	-	.
CC=Cc1ccc2n(c1=O)C[C@@H]1[C@@H](CO)[C@H](C(=O)N[C@@H](C)c3ccccc3)[C@H]2N1Cc1ccccc1 (mixture of isomers)	-	.	.	-	.
CCCN(C)C[C@H]1OCCCC[C@H](C)Oc2ccc(NS(=O)(=O)c3ccccc3)cc2C(=O)N([C@@H](C)CO)C[C@@H]1C	-	.	.	-	-
O=C(c1cn(CC2CCCCC2)nn1)N1CCN(c2ccc(F)cc2)CC1	-	-	-	-	-
C[C@@H](O)C#Cc1ccc2c(c1)O[C@@H](CN(C)C(=O)C1CCCCC1)[C@@H](C)CN([C@@H](C)CO)S2(=O)=O	-	.	.	-	-
COc1ccc(-c2cn3ccccc3n2)cc1	-	-	-	-	-
Cc1ccccc1NC(=O)C(=O)c1cn(C)c2ccccc12	-	-	-	-	56
Cn1cc(C=C2C(=O)OC3(CCCCC3)OC2=O)c2ccccc21	26	-	.	-	.
CCc1cc2c3c([nH]c2cc1S(=O)(=O)N1CCC2(CC1)OCCO2)CCCC3=O	-	-	-	-26	-
CCCN=Cc1sc2ccc(OCC)cc2c1O	.	-	100.5	.	76.7
CCCCNC(=O)c1cc(-c2ccc(OC)cc2)on1	.	.	80.7	.	-
O=C(COC(=O)CCSc1ccccc1)NCc1ccccc1	-	-	-	-	-
O=C(NCc1ccccc1)c1cc(C2CCCN(S(=O)(=O)c3cccc4cccnc34)C2)on1 (stereo not given)	-	-	.	-	-
COc1cc(/C=C/C(=O)c2ccc([N+](=O)[O-])o2)ccc1O	-	-	-	-23.6	-
Cc1nn(-c2ccccc2)c(NC(=O)C(C)C)c(-c2ccccc2)c1=O	-	-	.	-	.
C[C@H](c1ccccc1)N1C[C@@H](COCc2ccccc2)Oc2cc(N3CCC[C@@H]3CO)ccc2S1(=O)=O	-	-	.	-	.
COc1cc(-c2csc(C)n2)ccc1O	.	.	-	.	-
CCCc1cc(C(=O)Nc2ccc(C(C)=O)cc2)no1	-	-	-	-	-
CC1(C)NC(=O)N(CCCCOc2ccc3ccccc3c2Cl)C1=O	.	.	-	.	53
Cc1cc(C)c2c(N)c(C(=O)Nc3nccs3)sc2n1	.	39	.	.	-
SMILES	AF4-AF9 inh	Wnt act	MITF act	rRNA inh HTS	esBAF inh
COc1ccc(CN(C)C[C@H]2Oc3ccc(NC(=O)Nc4ccc(OC)cc4)cc3CC(=O)N([C@@H](C)CO)C[C@@H]2C)cc1	-	.	.	-	-
O=C(CN(C(=O)c1csnn1)c1ccc(F)cc1)NCc1ccc2c(c1)OCO2	-	-	.	-	50
Cc1cnc(CNC(=O)c2ccc3oc(Cc4ccccc4)nc3c2)[nH]1	-	-	-	-	-
COc1ccc(NC(=O)c2ccc(C)cc2)cc1	-	-	-	-	-
Cc1ccccc1OCC1Cc2c(nc(N)c(C#N)c2N)O1 (stereo not given)	.	-	-	.	49
COc1cccc2cc(C(=O)NCc3ccccc3Br)c(=O)oc12	-	-	-	-	41
Cc1ccc(C(=O)Nc2cccc(C(=O)N3CCOCC3)c2)cc1	.	41	-	.	-
CCc1cccc(NC(=O)CN(c2ccc(C)cc2)S(=O)(=O)c2c(C)noc2C)c1	-	-	-	-31	-
CC(=O)NC(c1ccc(F)c(F)c1)c1nc(-c2cccc(C(F)(F)F)c2)cs1 (stereo not given)	-	-	.	-	-
CN(CC(=O)Nc1c(Cl)cccc1Cl)C(=O)C1CC(=O)N(Cc2ccccc2)C1 (stereo not given)	-	-	-	-	-
C[C@@H]1CN([C@@H](C)CO)C(=O)c2cc(/C=C/c3ccccc3)cnc2O[C@H]1CN(C)C(=O)c1ccc2c(c1)OCO2	-	.	.	-	-
CCOc1cccc(/C=C/C(=O)O)c1	47	-	-	-	-
Cc1ccc(-c2nnc(Oc3cccc(C)c3)c3ccccc23)cc1	.	-	-	.	53
C/C(=C\c1ccccc1)C(=O)Nc1ccc(Cl)cn1	-	33	.	-	-
Cn1cc(Cl)c(-c2nc3ccccc3[nH]2)n1	.	.	-	.	-
CCCNC(=O)Nc1ccc2c(c1)C(=O)N(C)C[C@H](OC)[C@@H](C)CN(Cc1ccc(-c3ccccn3)cc1)[C@@H](C)CO2	.	.	.	-	97
Fc1cccc(Cl)c1CSc1nnnn1-c1ccc2c(c1)OCO2	-	.	-	-	-
COC(=O)c1ccc(C(=O)N=c2sccn2C)cc1	-	-	83	-	60
CN(C)c1ccc(C2NC(=O)c3ccccc3N2)cc1 (stereo not given)	-	31	-	-	-
COc1ccc2c(c1)CCc1c(C(=O)N3CCCCCC3)noc1-2	.	.	121.0	.	43.7
Cc1oc(-c2ccccc2F)nc1CS(=O)CC(=O)NCc1ccc2c(c1)OCO2 (stereo not given)	-	43	.	-	-
Cc1ccc(-c2nc3cc(C)c(Br)c(C)n3c2CC2CCCCC2)cc1	-	-	.	-	.
COc1ccc(C2CC(=O)c3cc(OC)ccc3O2)cc1 (stereo not given)	-	-	-	-	52.2
O=C(Nc1ccc2c(c1)OCCO2)Nc1ccc2c(c1)OCO2	-	-	-	-	-
CCCCn1cnc2c(sc3nc4c(cc32)CSC(C)(C)C4)c1=O	.	-	-	.	47
SMILES	AF4-AF9 inh	Wnt act	MITF act	rRNA inh HTS	esBAF inh
COC(=O)c1sccc1NC(=O)c1ccc(C)cc1	-	-	-	-	-
O=C(Nc1ccc(OC(F)(F)F)cc1)c1cnc2n(c1=O)CCS2	-	-	-	-	48
O=C(N/N=C/c1cccc(Oc2ccccc2)c1)c1ccccc1Br	-	-	-	-28	-
COc1cccc(C#Cc2ccc([C@@H]3[C@@H](CO)N4C(=O)CN(C(=O)c5ccncc5)C[C@H]34)cc2)c1	-	.	.	-	.
COc1ccc(OCc2n[nH]c(=S)n2-c2ccc(C)cc2)cc1	-	-	-	-	.
CCCOC(=O)c1ccc(NC(=O)C2CCCO2)cc1 (stereo not given)	.	.	.	.	50
Cc1ccc(NC(=O)c2sc3nc(C)cc(C)c3c2N)cc1	-	36	83	-	-
COCCn1c(Cc2ccccc2)nnc1SCC(=O)N(C)C	-	-	-	-	-
Cc1cccc(-c2cnn(-c3ccccc3)c2N)c1	-	-	?	-	56
O=C(O)CC1(C(=O)O)CC2C=CC1C2 (stereo not given)	-	-	.	-	-
Clc1cccc(Cc2c(-c3cccc(Br)c3)nc3ccc(Cl)cn23)c1	-	-	.	-	-
CCC/C(O)=C1\C(=O)CC(C)(C)CC1=NCc1ccccc1	-	-	-	-22	-
